From PubChem BioAssay

Each molecule was assayed against Calmodulin-1 (Homo sapiens) (UniProt P0DP23) (assay: small molecules binding calmodulin-1 with EGTA – biochemical, small-molecule microarray, Cy5-labelled CALM1, profiling panel (AID 1111;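 further: labelled calmodulin applied in Tris saline Tween buffer holding calcium plus EGTA and DTT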)). Details: Cy5-CALM1 binding fluorescence, higher = more signal.
Work on `O=C1C2C=CC(C(O)Cc3ccccc3)N(Nc3ccc([N+](=O)[O-])cc3)C2C(=O)N1c1ccccc1` (stereo not given) yielded a composite z-score of 0.417. With `CC(C)C[C@@H]1NC(=O)[C@H](CC(C)C)NC(=O)[C@@]23C(=O)N[C@@H](Cc4ccccc4)C2[C@H](C)[C@@]2(C)O[C@H]2C3/C=C/CC/C=C/CNC1=O` (stereo not given in full) the composite z-score was 0.102. `COC(=O)[C@@]1(Cc2ccccc2CN=[N+]=[N-])N=C(c2ccc(OCCCO)cc2)O[C@H]1c1ccccc1N=[N+]=[N-]` gave a composite z-score of 0.173. `CCOC(=O)C[C@H]1[C@H](OC(=O)Cc2ccc3c(c2)OCO3)[C@@H](NC(=O)c2ccc3ccccc3c2)c2cc(OCCCO)ccc2N1C(=O)Cc1ccc(OC)cc1` was tested, and the composite z-score was 1.19. In the case of `C[N+](C)(C)CCCCNC(=O)[C@H]1C[C@H]2C(=O)NCC(=O)N2[C@H]1c1cccc(OCCO)c1`, the composite z-score is reported as -1.68. `C=C(/C(=C/C[C@@H](OC(=O)c1ccncc1)c1ccc(CO)o1)c1cnc2ccccc2c1)C(C)C` gave a composite z-score of 1.64. Molecule `CCCNC(=O)[C@@]1(Sc2ccc(C)cc2)CC(=O)N(Cc2ccccc2Cl)[C@@H]1c1ccc(CO)cc1` has a composite z-score of 0.857. For `COC(=O)Cn1c(C(=O)N2CCCC2)cc2c1C[C@H]1CN(C(=O)c3ccccc3)[C@@](Cc3ccccc3)(C(=O)OC)[C@@H]21`, the composite z-score was 0.79. With `NC(=O)NCC#Cc1ccc2c(c1)[C@]1(C(=O)N2)[C@H](C(=O)N2CCCCCCC2)[C@H]2C(=O)O[C@H](c3ccccc3)[C@H](c3ccccc3)N2[C@@H]1c1ccccc1OCCO` the composite z-score was 2.99. In the case of `Cc1ccc(S[C@]2(C(=O)NCCCN(C)C)CC(=O)N(C3CCCCC3)[C@@H]2c2ccc(CO)cc2I)cc1`, the composite z-score is reported as -0.454.
